Consider five compounds from PubChem BioAssay.

Activity calls are given as the source filed them.

The target in experiment [1] is Albumin (Bos taurus) (UniProt P02769). The experiment is described as follows: bovine serum albumin binders on microarray, profiling panel, artefact control for SMM control protein annotation, biochemical, small-molecule microarray, Alexa647 label, 635/667 nm fluorescence (AID 1118).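 Note: score merges 667 nm emission intensity and signal-to-noise per printed compound spot.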 The following applies: BSA-A647 binding, fluorescence 635 nm, higher = more signal.
The nature of experiment [2]: small-molecule microarray binders of probe aXIP, primary screen, biochemical, NeuroSMM set, 635/667 nm fluorescence (AID 1119).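 Note: probe is the protein aXip251-270 applied at 1 µg/mL to compound-printed slides; binding of probe to printed compounds measured as 667 nm fluorescence plus signal to noise.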 The following applies: higher = more signal, called active from +8 up or from −8 down.
A short description of experiment [3]: small-molecule binders of probe aNOTCH3, primary screen, biochemical, small-molecule microarray, 635/667 nm fluorescence (AID 1120).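 Note: probe is a biotin-tagged antibody raised against NOTCH3 rather than NOTCH3 protein; score merges spot fluorescence near 667 nm with spot signal to noise.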 The following applies: higher = more signal.
Experiment [4] is described as follows: small-molecule binders of probe aNOTCH2, primary screen, biochemical, small-molecule microarray, 635/667 nm fluorescence (AID 1121).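 Note: score merges feature fluorescence read at 667 nm with its signal to noise.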 The following applies: higher = more signal.
Experiment [5] addresses Carbonic anhydrase 2 (Homo sapiens) (UniProt P00918). Briefly: CAII small-molecule binders, profiling panel, biochemical, small-molecule microarray, Alexa647-labelled CAII (AID 1122). The following applies: CAII-A647 binding fluorescence, higher = more signal.
Experiment [6] in a line: COS7 lysate on small-molecule microarray, probe aHis, 635 nm (AID 1123).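 Note: z-score combines 667nm fluorescence intensity with signal-to-noise per printed compound spot.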 The following applies: COS7 cell lysate, fluorescence, higher = more signal.
Experiment [7] can be described thus: compound binding in COS7 lysate, probe aLAP1, primary screen, cell lysate, small-molecule microarray (AID 1124).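 Note: lysate comes from COS7 cells expressing LAP1 and is applied at 0.3 µg/mL; score merges spot fluorescence near 667 nm with signal-to-noise over triplicate slides.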 The following applies: probe aLAP1, fluorescence, higher = more signal.
Experiment [8] relates to Sam68 (KHDRBS1). The experiment is described as follows: Sam68 small-molecule binders, primary screen, biochemical, small-molecule microarray, 635 nm fluorescence (AID 1125).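 Note: score merges 667 nm channel intensity with signal to noise over triplicate slides.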 The following applies: small-molecule microarray binding, higher = more signal.
Experiment [9] relates to Chordin-like protein 2 (CHRDL2). The experiment is described as follows: CHRDL2 small-molecule binders, primary screen, biochemical, small-molecule microarray, 635 nm fluorescence (AID 1126).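 Note: printed compound slides probed with Chrdl2 protein at 4 µg/mL for 1 h at 4 C; score merges 667 nm emission intensity with signal to noise over three replicate slides.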 The following applies: small-molecule microarray binding, fluorescence 635 nm; higher = more signal.
The target in experiment [10] is Concanavalin-A (Canavalia ensiformis) (UniProt P02866). The experiment is described as follows: ConA small-molecule binders, primary screen, artefact control for SMM control protein annotation, biochemical, small-molecule microarray, Alexa647 label, 635 nm (AID 1127).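 Note: z combines 667 nm emission intensity with signal-to-noise across three replicate slides.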 The following applies: ConA-A647 binding fluorescence, higher = more signal.
Experiment [11] can be described thus: anti-His antibody binders, primary screen, artefact control for SMM control protein annotation, biochemical, small-molecule microarray, 635 nm fluorescence (AID 1128).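 Note: score merges feature fluorescence with signal-to-noise for each printed compound spot.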 The following applies: anti-His Alexa647 antibody binding, higher = more signal.
Experiment [12] concerns Human papillomavirus type 1a E7 protein (residues 1-88). Briefly: HPV1a E7 small-molecule binders, primary screen, biochemical, small-molecule microarray, residues 1-88, 635 nm (AID 1129). The following applies: small-molecule microarray binding, fluorescence 635 nm; higher = more signal.
The target of experiment [13] is Focal adhesion kinase 1 (Homo sapiens) (UniProt Q05397). The experiment is described as follows: small-molecule microarray binders of FAK, primary screen, biochemical, 635/667 nm fluorescence, BSA, DTT (AID 1130).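 Note: composite of spot emission at 667 nm and signal to noise over triplicate slides.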 The following applies: PTK2 binding, 635 nm fluorescence, higher = more signal.
Experiment [14] relates to Fibrinogen (Alexa647-labelled). Briefly: fibrinogen binders on compound microarrays, profiling panel, artefact control for SMM control-protein annotation, biochemical, small-molecule microarray, 635/667 nm fluorescence (AID 1131).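 Note: z-score merges 667 nm fluorescence with per-spot signal-to-noise over triplicate slides.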 The following applies: fibrinogen-A647 binding fluorescence, higher = more signal.
In experiment [15] the target is Follistatin (Homo sapiens) (UniProt P19883). The experiment is described as follows: follistatin binders on small-molecule microarrays, primary screen, biochemical, small-molecule microarray, 635/667 nm fluorescence (AID 1132). The following applies: FST binding, 635 nm fluorescence, higher = more signal.
Experiment [16] addresses Fibroblast growth factor 2 (Homo sapiens) (UniProt P09038). The experiment is described as follows: FGF2 binders on small-molecule microarrays, primary screen, biochemical, small-molecule microarray, 635/667 nm fluorescence (AID 1133). The following applies: small-molecule microarray binding, FGF2, fluorescence 635/667; higher = more signal.
Experiment [17] is described as follows: mitochondrial membrane potential change in A549 cells, profiling panel, cell-based, JC-1 fluorescence, basal, 24 h, 100 nL (AID 1138).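 Note: A549 lung adenocarcinoma cells under basal conditions with no added stimulus; test concentration not given here.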 The following applies: higher = more signal.
Experiment [18] deals with Lefty1. Briefly: Lefty1 binders on small-molecule microarrays, primary screen, biochemical, small-molecule microarray, 635/667 nm fluorescence (AID 1139). The following applies: small-molecule microarray binding, fluorescence 635/667; higher = more signal.
Experiment [19] deals with wheat germ agglutinin (Triticum aestivum), Alexa647-labelled. Briefly: wheat germ agglutinin binders on compound microarrays, profiling panel, artefact control for SMM control-protein annotation, biochemical, small-molecule microarray, 635/667 nm fluorescence (AID 1140).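 Note: score merges 667 nm feature emission with signal to noise over triplicate slides.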 The following applies: WGA-A647 binding, 635 nm fluorescence, higher = more signal.
Experiment [20] concerns the target Luciferin 4-monooxygenase (Photinus pyralis) (UniProt P08659). Briefly: firefly luciferase enzyme inhibitors, primary screen, biochemical, luminescence, purified enzyme, 2006 set (AID 1141).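 Note: cell-free assay with purified firefly luciferase at 100 ng per well in PBS; test concentration not given here.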 The following applies: SteadyGlo luminescence, 30 min, higher = more signal, called active from +8 up or from −8 down.

Sequence of Albumin (Bos taurus) (P02769 whole entry, looked up): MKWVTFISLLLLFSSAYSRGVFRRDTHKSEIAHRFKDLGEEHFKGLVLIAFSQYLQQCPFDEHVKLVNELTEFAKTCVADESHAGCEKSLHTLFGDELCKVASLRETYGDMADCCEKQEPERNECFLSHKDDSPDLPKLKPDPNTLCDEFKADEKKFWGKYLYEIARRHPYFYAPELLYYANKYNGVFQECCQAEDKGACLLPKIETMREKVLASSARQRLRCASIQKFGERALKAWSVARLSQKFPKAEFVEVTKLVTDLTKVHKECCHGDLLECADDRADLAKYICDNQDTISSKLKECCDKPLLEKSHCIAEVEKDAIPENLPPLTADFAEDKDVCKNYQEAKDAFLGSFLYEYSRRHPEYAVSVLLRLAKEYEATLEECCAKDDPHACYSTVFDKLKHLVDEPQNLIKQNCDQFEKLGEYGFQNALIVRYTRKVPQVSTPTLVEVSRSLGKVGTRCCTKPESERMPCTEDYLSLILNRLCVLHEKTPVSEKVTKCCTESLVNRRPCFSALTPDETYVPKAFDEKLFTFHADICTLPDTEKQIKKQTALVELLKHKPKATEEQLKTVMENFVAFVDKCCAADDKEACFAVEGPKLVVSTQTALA
Sequence of Fibroblast growth factor 2 (Homo sapiens) (P09038 whole entry, looked up): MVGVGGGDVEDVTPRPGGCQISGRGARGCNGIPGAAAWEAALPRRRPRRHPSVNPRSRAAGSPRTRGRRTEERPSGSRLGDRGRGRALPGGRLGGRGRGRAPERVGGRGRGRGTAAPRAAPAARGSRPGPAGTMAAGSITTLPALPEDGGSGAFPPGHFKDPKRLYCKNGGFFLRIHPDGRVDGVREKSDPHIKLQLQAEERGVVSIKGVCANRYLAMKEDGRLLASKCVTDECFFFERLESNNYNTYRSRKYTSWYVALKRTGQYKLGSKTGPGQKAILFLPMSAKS
Sequence of Follistatin (Homo sapiens) (P19883 whole entry, looked up): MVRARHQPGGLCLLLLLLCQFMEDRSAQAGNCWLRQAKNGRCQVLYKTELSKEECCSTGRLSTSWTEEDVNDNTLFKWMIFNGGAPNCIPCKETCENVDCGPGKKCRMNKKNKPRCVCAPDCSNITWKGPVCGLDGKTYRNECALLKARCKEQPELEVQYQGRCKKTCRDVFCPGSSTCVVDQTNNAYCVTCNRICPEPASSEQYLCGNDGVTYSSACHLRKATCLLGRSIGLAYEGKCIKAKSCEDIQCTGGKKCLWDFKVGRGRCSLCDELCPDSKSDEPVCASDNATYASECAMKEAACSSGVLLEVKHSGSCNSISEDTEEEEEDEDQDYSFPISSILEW
Sequence of Focal adhesion kinase 1 (Homo sapiens) (Q05397 whole entry, looked up): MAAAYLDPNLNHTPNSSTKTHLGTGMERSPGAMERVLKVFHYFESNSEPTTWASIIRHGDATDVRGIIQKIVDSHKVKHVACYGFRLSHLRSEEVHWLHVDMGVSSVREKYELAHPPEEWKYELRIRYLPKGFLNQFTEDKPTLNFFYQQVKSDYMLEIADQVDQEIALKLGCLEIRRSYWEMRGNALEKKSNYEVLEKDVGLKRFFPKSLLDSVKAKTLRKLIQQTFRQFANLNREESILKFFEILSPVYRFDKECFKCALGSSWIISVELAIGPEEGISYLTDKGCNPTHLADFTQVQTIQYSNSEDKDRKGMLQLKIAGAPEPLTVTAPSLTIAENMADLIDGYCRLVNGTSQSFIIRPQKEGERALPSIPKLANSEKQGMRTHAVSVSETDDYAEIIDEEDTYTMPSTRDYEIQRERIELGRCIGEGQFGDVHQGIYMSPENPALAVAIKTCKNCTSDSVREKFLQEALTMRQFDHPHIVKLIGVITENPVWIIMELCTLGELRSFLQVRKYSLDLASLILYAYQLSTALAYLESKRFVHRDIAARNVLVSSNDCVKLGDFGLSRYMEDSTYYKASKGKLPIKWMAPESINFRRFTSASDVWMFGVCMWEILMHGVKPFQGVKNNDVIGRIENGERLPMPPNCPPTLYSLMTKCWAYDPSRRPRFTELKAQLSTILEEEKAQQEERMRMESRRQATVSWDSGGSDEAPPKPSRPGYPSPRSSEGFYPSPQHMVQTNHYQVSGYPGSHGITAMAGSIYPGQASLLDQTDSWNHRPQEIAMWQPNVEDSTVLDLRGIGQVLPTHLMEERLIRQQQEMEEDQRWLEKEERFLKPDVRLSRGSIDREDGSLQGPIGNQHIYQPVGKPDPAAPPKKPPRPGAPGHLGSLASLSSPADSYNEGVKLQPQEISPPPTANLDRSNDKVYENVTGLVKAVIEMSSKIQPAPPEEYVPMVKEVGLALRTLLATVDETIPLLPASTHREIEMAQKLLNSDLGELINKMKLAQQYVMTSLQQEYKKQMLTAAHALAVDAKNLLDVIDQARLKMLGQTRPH
Sequence of Concanavalin-A (Canavalia ensiformis) (P02866 whole entry, looked up): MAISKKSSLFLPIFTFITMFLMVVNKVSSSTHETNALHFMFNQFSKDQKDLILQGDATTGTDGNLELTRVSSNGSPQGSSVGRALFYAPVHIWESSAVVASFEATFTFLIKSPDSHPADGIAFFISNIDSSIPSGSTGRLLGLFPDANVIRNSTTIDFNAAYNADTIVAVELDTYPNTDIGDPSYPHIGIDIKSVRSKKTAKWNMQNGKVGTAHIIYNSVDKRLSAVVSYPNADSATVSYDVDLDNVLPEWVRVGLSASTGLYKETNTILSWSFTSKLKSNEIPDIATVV
Sequence of Luciferin 4-monooxygenase (Photinus pyralis) (P08659 whole entry, looked up): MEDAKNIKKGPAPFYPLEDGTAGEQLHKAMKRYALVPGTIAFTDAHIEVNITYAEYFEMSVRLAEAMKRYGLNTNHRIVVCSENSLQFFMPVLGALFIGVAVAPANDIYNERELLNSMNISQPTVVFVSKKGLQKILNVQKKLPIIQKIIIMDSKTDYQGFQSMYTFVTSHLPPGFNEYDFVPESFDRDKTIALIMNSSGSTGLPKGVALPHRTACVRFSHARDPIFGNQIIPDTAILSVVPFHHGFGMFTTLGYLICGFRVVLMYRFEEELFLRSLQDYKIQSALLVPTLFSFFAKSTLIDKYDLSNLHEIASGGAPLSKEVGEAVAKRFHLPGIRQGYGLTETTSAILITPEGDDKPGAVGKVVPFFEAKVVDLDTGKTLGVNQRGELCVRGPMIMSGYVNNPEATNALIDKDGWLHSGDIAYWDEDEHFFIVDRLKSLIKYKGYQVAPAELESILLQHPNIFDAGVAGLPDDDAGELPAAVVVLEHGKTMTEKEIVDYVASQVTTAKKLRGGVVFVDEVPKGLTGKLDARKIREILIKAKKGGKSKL

Consider `COCCCNC(=O)[C@@]1(C)c2ccccc2C(=O)N(C(C)C)[C@H]1c1ccc(CO)cc1`, for which the composite z-score is -0.106 in experiment [1]; 0.0001 in [3]; 0.0023 in [4]; 0.693 in [5]; 0.75 in [6]; 0.0526 in experiment [7]. The composite z-score in [8] came to 1.16; in [9], 1.08; in [10] it was 0.67; in experiment [11] it was 1.42; in experiment [12] it was 1.14; in [13], 0.624. For the same compound, the composite z-score came to 0.648 in experiment [14]; 1.16 in experiment [15]; 0.802 in [16]; 0.499 in experiment [18]; 0.342 in [19]. Also, the composite Z-score in experiment [2] is 0.466 (inactive). The z-score is 0.168 in experiment [17] and -0.336 (inactive) in experiment [20].
On to `CCCCCCc1nc(-c2ccc(OC)nc2)cc2c1[Si](C(C)C)(C(C)C)O[C@H]2c1ccccc1`, for which the composite z-score in experiment [1] is -0.807; in experiment [3] it was -0.0864; in experiment [4], -0.166; in [5], -0.0224; in experiment [6], 0.0277; in experiment [7], -0.08. The composite z-score in experiment [8] is -0.187; in experiment [9], 1.12; in [10] it was 0.0837; in [11] it was -0.133; in experiment [12], -0.484; in experiment [13], 0.0202. The composite z-score in experiment [14] was -0.51; in experiment [15], 0.885; in [16], 0.896; in experiment [18], 1.44; in experiment [19] it was 0.211. The composite Z-score in [2] is 0.131 (inactive). Further, the z-score in experiment [17] is -0.959; in experiment [20], 0.974 (inactive).
In the case of `COCCOC(=O)N1C(=O)[C@@]2(c3cc(C#Cc4ccc(OC)cc4)ccc31)[C@H](c1ccccc1OCCO)N1[C@H](c3ccccc3)[C@H](c3ccccc3)OC(=O)[C@H]1[C@@H]2C(=O)NC[C@H](O)c1ccccc1`, the composite z-score in experiment [1] is -0.0206; in experiment [3], 0.156; in [4], -0.115; in experiment [5] it was 0.528; in [6], 1.6; in experiment [7], 0.618. For the same compound, the composite z-score in [8] was 1.29; in experiment [9], 0.711; in [10], 0.999; in experiment [11], 0.992; in experiment [12], 1.24; in [13], 0.824. For the same compound, the composite z-score amounted to 0.782 in experiment [14]; 1.33 in [15]; 1.6 in [16]; 1.16 in experiment [18]; 0.889 in experiment [19]. Further, in [2], the composite Z-score is -0.112 (inactive). For the same compound, the values for the z-score in experiment [17] and in experiment [20] were -0.922 and 0.385 (inactive), respectively.
Consider `C=C(CCCC)/C(=C/C[C@@H](OC(=O)c1ccncc1)c1ccc(OCCO)cc1)c1cc(C(=O)OC)ccc1OC`, for which the composite z-score was 0.445 in experiment [1]; -0.0288 in experiment [3]; -0.123 in [4]; 0.554 in [5]; 0.517 in experiment [6]; 0.546 in experiment [7]. For the same compound, the composite z-score stood at 1.12 in experiment [8]; 0.0685 in [9]; 0.249 in [10]; 0.551 in [11]; 1.12 in experiment [12]; 0.0056 in experiment [13]. In addition, the composite z-score was -0.117 in experiment [14]; 0.641 in experiment [15]; 0.0097 in [16]; 0.865 in [18]; 0.229 in experiment [19]. Besides, the composite Z-score in experiment [2] was -0.367 (inactive). Also, the z-score in experiment [17] is 1.21; in experiment [20], -0.551 (inactive).
For `O=C(c1ccccc1)N1C(=O)[C@]2(COC(c3ccc(OCCCO)cc3)=N2)Cc2ccccc21`, the composite z-score in [1] was 0.368; in [3], 0.201; in [4] it was -0.0249; in experiment [5] it was 0.566; in [6] it was 3.17; in [7] it was 0.771. The composite z-score in experiment [8] was found to be 1.29; in [9], 0.674; in experiment [10], 1.16; in experiment [11] it was 3.28; in [12], 1.2; in experiment [13], 0.628. For the same compound, the composite z-score came out at 0.988 in experiment [14]; 1.4 in experiment [15]; 1.1 in [16]; 0.443 in [18]; 1.12 in [19]. Further, the composite Z-score in [2] was 3.03 (inactive). Moreover, the z-score in [17] was -0.345; in experiment [20] it was -1.19 (inactive).
